Sampled rows, rich in hits. Any-hit rate of the full collection: about 4.1%.
Env fusion inh – inhibitors of HIV Env-mediated cell fusion; HeLa-JRFL Env/CEM21 cell fusion, luciferase; inhibition, % at 12.3 µM; hit rate 1.1% among 360,000;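 active = mean replicate inhibition score of at least 50 and every replicate individually at or above 50; inconclusive = only one of the two criteria met; inactive = mean below 50 and not all replicates reaching 50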
NSD2 HMT inh – blocks human histone methyltransferase NSD2 | O96028 | NSD2 peptide methylation, AlphaScreen, 120 min | inhibition, % at 12.5 µM | hit rate 0.54% among 310,000 | AID 743445; in the data active = inhibition above about 50%
Casp6 inh – blocks human caspase-6 cleavage activity. purified caspase-6, Z-VEID-R110 cleavage fluorescence. inhibition, % at 12.5 µM. hit rate 0.53% among 350,000. AID 686996;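 active = mean inhibition across replicates at least about 35%, with every replicate also reaching that limit, limit read from the data; inconclusive = only one of the two criteria met; inactive = neither criterion met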
Target sequence (P55212 24-179 limits assumed): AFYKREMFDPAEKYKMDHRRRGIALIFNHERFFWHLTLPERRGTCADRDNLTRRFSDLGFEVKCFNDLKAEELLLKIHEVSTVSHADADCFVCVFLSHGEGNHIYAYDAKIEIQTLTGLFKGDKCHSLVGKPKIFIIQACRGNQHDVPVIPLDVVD
Target sequence (P55212 194-293 limits assumed): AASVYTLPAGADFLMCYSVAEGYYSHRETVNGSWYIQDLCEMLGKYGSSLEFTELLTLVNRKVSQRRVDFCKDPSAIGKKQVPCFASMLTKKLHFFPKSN
CFTR F508del cor – correctors of CFTR F508del function in bronchial epithelial cells; CFBE cells, YFP halide quenching; stimulated with forskolin plus potentiator P3; % fluorescence drop versus neutral controls; hit rate 0.36% among 350,000; AID 720511; activity (quench increase), % at 7.58 µM;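 active = mean added fluorescence quench of at least 8% versus neutral control, with both replicates also reaching 8%; inconclusive = only one of the mean or replicate conditions met; inactive = mean below 8% and not both replicates reaching 8%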;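 also: cells transiently co-express mutant CFTR-F508del with the halide-sensitive YFP; corrector assay measuring rescue of mutant channel to the surface after 24 h compound exposure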
PglD DTNB – PglD (C. jejuni) enzyme inhibition. inhibition, % at 12.5 µM. purified PglD enzyme, DTNB colorimetric CoA detection. hit rate 0.098% among 360,000; in the data active = inhibition above about 16%, passing the limit was not always enough; inconclusive = no clear call, values can overlap the other calls
ALR H2O2 inh – inhibitors of human sulfhydryl oxidase ALR. inhibition, % (test concentration not listed). AID 485317. purified ALR, DTT oxidation, H2O2 HRP-luminol luminescence. P55789. hit rate 3.8% among 290,000;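 active = mean replicate inhibition above about 79%, with every replicate also reaching it, limit read from the data; inconclusive = only one of the two criteria met; inactive = mean below limit and not every replicate reaching it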
Target sequence (P55789 whole entry, looked up): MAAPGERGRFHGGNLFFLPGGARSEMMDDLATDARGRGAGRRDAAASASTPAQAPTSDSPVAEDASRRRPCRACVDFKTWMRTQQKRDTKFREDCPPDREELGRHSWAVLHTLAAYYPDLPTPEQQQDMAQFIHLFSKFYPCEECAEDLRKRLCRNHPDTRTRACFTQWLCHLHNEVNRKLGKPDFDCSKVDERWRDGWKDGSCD
A number is an active result; n = inactive; u = inconclusive; x = no result given; [ ] = dose if it differs, or a comment.

SMILES | Env fusion inh | NSD2 HMT inh | Casp6 inh | CFTR F508del cor | PglD DTNB | ALR H2O2 inh
Cc1c(Cl)c(C(F)F)nn1CC(=O)NC1C(=O)N2C(C(=O)O)=C(CSc3nnnn3C)CSC12 (stereo not given) | n | n | 38 | n | x | x
COc1cccc(-c2nc(CS(=O)(=O)CC(=O)NCCc3cc(OC)ccc3OC)c(C)o2)c1 | n | n | n | n | n | 98.7
O=C(c1ccc2ncsc2c1)N1CCN(c2ccc(O)cc2)CC1 | x | n | x | x | x | 99
O=C(C[C@@H]1CC[C@H]2[C@@H](COC[C@H](O)CN2C(=O)Nc2cccc(F)c2)O1)NCc1ccccc1F | x | x | n | n | 19 | x
CCOC(=O)C(CCCCP(=O)(c1ccccc1)c1ccccc1)(NC(C)=O)C(=O)OCC | n | n | n | n | n | n
CCNC(=O)C[C@@H]1CC[C@H]2[C@H](COc3ccc(NC(=O)c4cccc(C(F)(F)F)c4)cc3C(=O)N2C)O1 | n | x | x | n | n | x
COc1ccc(NC(=O)C2CCCN2c2ccc(OC)c(OC)c2)cc1OC (stereo not given) | n | x | x | x | n | 99.0
O=C(NC[C@H]1CC[C@@H]2[C@@H](CN2Cc2cccc(Cl)c2)O1)C1CC1 | n | x | n | n | x | x
S=c1[nH]nc(CSCc2ccccc2Cl)n1-c1ccccc1 | n | n | x | x | n | 93.9
COc1cccc2cc(C(=O)N3CC(C)OC(C)C3)c(=O)oc12 (stereo not given) | n | n | n | n | n | n
COc1ccccc1C#Cc1ccc([C@H]2[C@H]3CN(C(=O)C4CC4)CCCCN3[C@H]2CO)cc1 | x | x | n | n | n | x
COc1ccc(-c2ccc3c(c2)C2CC3CCN2S(=O)(=O)c2ccccc2C)cc1 (stereo not given) | 57.0 | x | n | n | n | x
Oc1ccc(N=Cc2ccc(OCc3ccccc3)cc2)cc1 | n | 79 | n | n | n | n
COc1cc(-c2nc3cnccn3c2Nc2ccc(C)cc2)ccc1O | x | n | n | n | n | 99
CCc1nc2c(OCc3ccc(C(F)(F)F)cc3)cccn2c1N(C=O)Cc1ccc(OC)cc1 | 56 | n | n | n | n | x
O=C(/C=C/c1ccco1)Nc1ccc(-c2nc3ccccc3[nH]2)cc1 | n | n | x | x | n | n
O=C1CCC/C(=N/NC(=O)c2ccc(NS(=O)(=O)c3cccs3)cc2)C1 | n | n | n | n | n | 82
CC(C)Oc1ncnc2c1[nH]c1ccccc12 | n | n | n | 10.0 | n | n
Cc1ccc(-n2c(SCC(=O)NC3CCS(=O)(=O)C3)nc3ccccc3c2=O)cc1 (stereo not given) | n | n | n | n | x | n
N[C@@H](Cc1ccc(O)c(O)c1)C(=O)O | n | x | x | n | n | x
COc1cc(/C=C2/C(=O)ON=C2c2ccccc2)ccc1O | n | n | x | n | n | 95
CCc1ccc(C(=O)/C=C/Nc2ccc(S(=O)(=O)Nc3onc(C)c3C)cc2)cc1 | x | n | x | x | x | 97
COc1ccccc1-c1cc(C(F)(F)F)nc(S(C)(=O)=O)n1 | n | n | x | x | n | 91.3
COc1ccc(S(=O)(=O)Nc2ccc3c(c2)C(=O)N([C@H](C)CO)C[C@@H](C)[C@@H](CN(C)C(=O)Nc2ccc(C(F)(F)F)cc2)OCCCC[C@@H](C)O3)cc1 | n | x | n | n | n | x
COc1cc(/C=C(/C#N)C(=O)Nc2ccccc2)ccc1OCc1ccc(C(=O)O)cc1 | n | n | 37 | n | x | n
SMILES | Env fusion inh | NSD2 HMT inh | Casp6 inh | CFTR F508del cor | PglD DTNB | ALR H2O2 inh
C[C@H](CO)N1C[C@H](C)[C@H](CN(C)Cc2ccccc2)OCCCC[C@H](C)Oc2ccc(NC(=O)Nc3ccc(F)cc3)cc2C1=O | 56[16.7 µM] | x | n | n | n | x
Cc1ccc2nc(-c3ccc4c(c3)OCCO4)cn2c1 | n | n | n | 12.1 | n | n
O=C(NCC1CC1)[C@H]1[C@H](CO)[C@H]2Cn3c(ccc(-c4cccnc4)c3=O)[C@@H]1N2C(=O)C1CCCC1 | x | x | n | n | x | x
O=C(Nc1ccccc1F)N1C[C@@H]2[C@H](c3ccccc31)[C@@H](CO)N2C(=O)Cc1ccccc1 | x | x | n | n | n | x
CC(C)C(c1nnnn1C1CCCC1)N1CCc2ccccc21 (stereo not given) | n | n | x | x | n | 99
CCN1CCN(C(=O)CCc2nnc3ccc(N4CCN(c5cccc(OC)c5)CC4)nn23)CC1 | n | n | n | n | n | 99
C[C@@H]1CN([C@H](C)CO)C(=O)c2cccc(NC(=O)CCCCCC(=O)Nc3ccccc3N)c2O[C@H]1CN(C)C(=O)Nc1ccc(F)cc1 | x | x | n | n | x | x
CC(=O)Nc1cccc(C(=O)OCC(=O)NC(=O)Cc2ccccc2)c1 | x | n | n | n | n | n
CC1=NN(c2ccccc2)C(=O)C1c1ccccc1 (stereo not given) | n | n | x | x | x | 94
CCCNC(=O)N1CC2(CCN(C(=O)c3cnccn3)CC2)c2c([nH]c3cc(OC)ccc23)[C@H]1CO | x | x | n | n | x | x
Clc1ccc(-c2nc3ncccn3c2Nc2ccc3c(c2)OCO3)cc1 | n | n | x | x | n | n
CN(C)c1ccc(NC(=O)COC(=O)CCC(=O)c2ccc(F)cc2)cc1 | n | n | x | x | n | 97
Cc1ccc(-c2nc(CS(=O)CC(=O)NCc3ccccn3)c(C)o2)cc1 (stereo not given) | n | x | n | n | n | 100
N#Cc1ccc(CSC2=NCCN2)cc1 | n | n | n | n | x | 99
COc1ccc(NC(=O)CSCC(=O)N2CCCc3ccccc32)cc1 | n | n | n | n | n | 89.9
COC(=O)Nc1c(-c2ccccc2)nc2ccc(Cl)cn12 | n | x | n | n | n | n
C[C@H]1O[C@@H](O[C@H]2[C@@H](O)C[C@H](O[C@H]3[C@@H](O)C[C@H](O[C@H]4CC[C@@]5(C)[C@H](CC[C@@H]6[C@@H]5C[C@@H](O)[C@]5(C)[C@@H](C7=CC(=O)OC7)CC[C@]65O)C4)O[C@@H]3C)O[C@@H]2C)C[C@H](O)[C@@H]1O | 86.1 | x | x | n | n | n
Cc1c(C(=O)Nc2ccc(S(N)(=O)=O)cc2)oc2ccc(Cl)cc12 | n | n | n | n | x | n
O=C(C1CC1)N1CCCCN2[C@H](CO)[C@@H](c3ccc(C#CC4CC4)cc3)[C@@H]2C1 | x | x | n | n | n | x
O=C(c1ccc2c3c(cccc13)CC2)C1CCCN(Cc2cccnc2)C1 (stereo not given) | n | x | n | n | n | n
COCCNC(=O)[C@@H]1[C@@H](CO)[C@@H]2Cn3c(ccc(C4=CCCCC4)c3=O)[C@H]1N2C(=O)C1CCC1 | x | x | n | n | n | x
CCN(CC)C(=O)CSc1nc(O)cc(=O)n1C | n | n | x | x | n | n
COc1ccccc1N1CCN(C2CC(=O)N(c3ccc(Cl)cc3)C2=O)CC1 (stereo not given) | n | n | n | n | n | x
C[C@H]1CN([C@@H](C)CO)C(=O)c2cc(NC(=O)Nc3ccc4c(c3)OCO4)ccc2O[C@H]1CN(C)Cc1ccccc1 | n | x | n | n | n | x
CCOc1ccc(-c2nc(CSCC(=O)NCCN3CCOCC3)c(C)o2)cc1 | x | n | x | x | x | 99
SMILES | Env fusion inh | NSD2 HMT inh | Casp6 inh | CFTR F508del cor | PglD DTNB | ALR H2O2 inh
Cn1c(-c2ccccc2)c(C#Cc2ccc(N)cc2)c2ccccc21 | 70 | x | n | n | n | n
O=C(N/N=C/c1ccc(O)cc1)c1cccc(N/N=C/c2ccc(O)cc2)c1 | n | n | n | n | n | x
O=C(Nc1c(-c2ccc3c(c2)OCO3)[nH][nH]c1=O)c1ccccc1 | n | x | 45 | n | n | x
C[C@H](CO)N1C[C@H](C)[C@H](CN(C)C(=O)Nc2ccc(F)cc2)Oc2c(NC(=O)c3nc4ccccc4s3)cccc2C1=O | n | x | n | n | n | x
CO[C@@H]1CN(C)C(=O)c2ccc(NC(=O)Nc3ccccc3F)cc2OC[C@@H](C)N(S(=O)(=O)CC(F)(F)F)C[C@H]1C | n | x | n | n | n | x
CN(C)CCCNC(=O)[C@H]1[C@H](CO)[C@H]2Cn3c(ccc(-c4cccc(F)c4)c3=O)[C@H]2N1C | x | x | x | n | n | x
